High-throughput results: PubChem BioAssay, Broad Institute
ERAP1 HTS inh: ERAP1 (human) enzyme inhibition; 340,000 tested, 0.15% active; inhibition, % at 10.7 µM; AID 652197; Q9NZ08; recombinant ERAP1, Leu-AMC fluorescence, 60 min;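 active = mean replicate inhibition of at least 30%, or all replicates individually reaching that 30% level; inactive = mean below 30% and not every replicate reaching it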;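 note: 0% = neutral control wells and 100% = L-leucinethiol positive control wells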
CASP6 VEID inh: blocks human caspase-6 cleavage activity | P55212 | purified caspase-6, Z-VEID-R110 cleavage fluorescence | inhibition, % at 12.5 µM | 350,000 tested, 0.53% active | AID 686996;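 active = mean inhibition across replicates at least about 35%, with every replicate also reaching that limit, limit read from the data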;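 note: 0% = median of neutral control wells and 100% = no fluorescence left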
FGF22 binding: binders of recombinant human FGF22 by thermal shift. SYPRO orange fluorescence; percent of sucrose octasulfate shift, DMSO zero. AID 651658. 340,000 tested, 1.5% active. activity (Tm shift, normalised), % at 9.99 µM;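 active = mean Tm shift, scaled 0 neutral to 100 positive control, at about 1.3% or above, every replicate too, limit read from the data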
Target sequence (Q9HCT0 whole entry, looked up): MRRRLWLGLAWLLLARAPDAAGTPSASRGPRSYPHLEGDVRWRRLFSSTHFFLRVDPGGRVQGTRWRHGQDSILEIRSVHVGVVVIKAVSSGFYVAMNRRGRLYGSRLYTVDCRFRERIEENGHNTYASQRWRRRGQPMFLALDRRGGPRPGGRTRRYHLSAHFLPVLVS
SIRT5 inh: blocks human SIRT5 desuccinylation of peptide. Q9NXA8. inhibition, % at 15 µM. Purified SirT5, succinyl-peptide AMC, trypsin-coupled fluorescence. 330,000 tested, 1.1% active; in the data active = inhibition above about 15%
Target sequence (Q9NXA8 whole entry, looked up): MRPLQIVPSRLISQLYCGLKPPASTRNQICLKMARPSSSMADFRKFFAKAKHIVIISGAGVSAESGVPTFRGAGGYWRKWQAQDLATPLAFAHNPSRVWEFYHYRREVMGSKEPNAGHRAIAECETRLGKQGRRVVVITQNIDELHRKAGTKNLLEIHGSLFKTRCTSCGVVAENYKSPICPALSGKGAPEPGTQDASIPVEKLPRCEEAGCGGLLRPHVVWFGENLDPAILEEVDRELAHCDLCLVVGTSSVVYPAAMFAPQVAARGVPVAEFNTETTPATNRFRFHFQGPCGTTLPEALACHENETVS
INS-1E GSIS act: primary screen for activators of insulin secretion dependent on glucose, INS-1E cells, GLuc reporter luminescence | 370,000 tested, 0.61% active | INS-1E GLuc reporter insulin secretion, 2-3 h | AID 743287 | activation, % at 16.6 µM;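 active = lowest replicate activation of at least 40%, so every replicate reaches that level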;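 note: 0% = median of neutral control wells and 100% = median of IBMX positive control wells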
Active calls of the source: *; x = no result shown; ! = not active in a repeat. Shown are actives, neighbours in structure and some others; about 3.3% of the full set was active somewhere.

SMILES	ERAP1 HTS inh	CASP6 VEID inh	FGF22 binding	SIRT5 inh	INS-1E GSIS act
O=C(CS(=O)(=O)c1cn(CC(=O)N2CCCC2)c2ccccc12)Nc1ccccc1	4.8	2.2	0.2	2.5	28.6
CC(C)(C)c1ccc(C#C[C@@H]2C=C[C@H](O)[C@@H](COC(=O)Nc3ccccc3)O2)cc1	-1.6	-2.8	44.5*	x	x
CCCNC(=O)C[C@H]1C[C@H]2c3cc(NC(=O)Cc4ccncc4)ccc3O[C@H]2[C@H](CO)O1	x	x	0.0	x	-4.0
CCc1ccc(NC(=O)c2sc3nc4n(c(=O)c3c2C)CCC4)cc1	-8.3	2.8	-0.1	-4.1	-27.9
CC1CN(CCOCCSc2ccc(Cl)cc2)CC(C)O1 (stereo unspecified)	-2.2	-1.6	-0.2	-2.6	-17.9
COC(=O)C1=C(C)N(CC(C)C)C(=S)NC1c1cccc(Br)c1 (stereo unspecified)	-2.4	-1.9	41.9	x	-30.0
CC(C)(C)c1ccc(S(=O)(=O)NC(=O)C2(C)CCN2C(=O)Cc2cccc3ccccc23)cc1 (stereo unspecified)	-4.3	3.3	6.1*	1.7	4.5
S=C(NCCc1ccccn1)Nc1ccc(Cl)cc1	-0.7	-0.5	0.0	1.1	8.0
CC(=O)N1[C@H](CO)[C@@H](c2ccccc2)C12CN(Cc1cc(F)ccc1F)C2	-2.6	0.1	-0.2	0.3	-3.1
CC(=O)N(c1ccccc1)c1ccc([N+](=O)[O-])cc1[N+](=O)[O-]	x	x	x	x	3.6
CSCC[C@H](NC(=O)C1CCN(S(=O)(=O)c2ccccc2)CC1)C(=O)NC1CC1	0.3	0.3	0.0	-3.0	4.8
CC(=O)Nc1c(O)nc(SCC(=O)Nc2nnc(SCc3ccccc3)s2)[nH]c1=O	1.8	79.8*	41.1	3.6	-7.1
O=C(c1ccccc1)N1CC(=O)N2[C@H](CO)[C@H](c3ccc(/C=C/c4ccccc4)cc3)[C@H]2C1	x	x	x	x	-22.1
O=C1N(c2ccccc2)c2ccccc2[C@]12C[C@H](O)CO2	-5.7	-0.8	-0.1	-8.6	55.4*
O=C(CCC1CCCN(Cc2ccc3c(c2)OCCO3)C1)NCc1ccc(F)c(F)c1 (stereo unspecified)	0.6	-1.8	0.2	-0.3	-3.1
COc1ccc(S(=O)(=O)N2CCC(C(=O)N[C@H](C(=O)NCc3ccccc3)C(C)C)CC2)cc1	-3.1	-2.1	43.9*	x	x
CN(C)C(=O)c1ccc(NC(=O)c2ccc(-c3ccc(Cl)cc3)o2)cc1	-6.7	0.5	1.8*	14.3	-36.3
COc1ccc(C(=O)CSc2nnc(CN3CCCCC3)n2-c2ccc(F)cc2)cc1OC	x	x	x	x	-2.9
C[C@H]1CN([C@@H](C)CO)C(=O)c2cc(NS(C)(=O)=O)ccc2O[C@H]1CN(C)Cc1ccc(C(F)(F)F)cc1	0.1	1.6	0.8	-1.7	6.9
O=C(C1=C[C@@H](C2CCCCC2)C[C@@H](OCc2ccc(CO)cc2)O1)N1CCOCC1	-2.4	1.6	0.5	0.5	-15.5
Cc1[nH]c(=O)[nH]c(=O)c1Cc1cccc2ccccc12	-9.6	-2.5	43.3*	5.4	30.8
Cc1cc(C)n2nc(C(=O)Nc3ccc(N4CCOCC4)cc3)nc2n1	59.4*	-0.3	x	-2.0	1.7
C[C@H](NC(=O)C[C@@H]1C=C[C@@H](NC(=O)Nc2ccc3c(c2)OCO3)[C@@H](CO)O1)c1ccccc1	-1.4	0.6	x	0.6	24.1
CCOC(=O)c1c(C)c(C(=O)NCc2ccccc2OC)c(C)n1C	-0.9	0.4	x	1.2	10.4
CC(=O)OC1CC(c2cc(C(C)(C)C)c(O)c(C(C)(C)C)c2)=NO1 (stereo unspecified)	-1.1	-1.0	0.1	9.1	x
SMILES	ERAP1 HTS inh	CASP6 VEID inh	FGF22 binding	SIRT5 inh	INS-1E GSIS act
O=C(Nc1nc2ccccc2n1CCN1CCOCC1)c1ccc(COc2ccccc2Br)o1	2.5	-0.8	43.1*	-4.5	-8.3
O=C(O)c1ccc(OS(=O)(=O)c2cccc(C(F)(F)F)c2)cc1	-1.7	0.2	0.1	-0.2	72.6*
Cc1ccccc1-c1nc(CS(=O)(=O)CC(=O)NCCN2CCCC2)c(C)o1	-5.0	36.0*	-0.2	-1.7	-6.3
COc1ccc(NC(=O)Cc2c(SC)c3ccccc3n2Cc2ccccc2)cc1	x	x	x	x	97.0*
N#C/C(=C\c1ccc(O)c(O)c1)C(=O)c1ccc(O)c(O)c1	6.6	71.7*	-0.2	10.8	x
Cc1ccc(-c2ccc([C@H]3[C@H]4CN(S(=O)(=O)c5cccc(C)c5)CCCCN4[C@H]3CO)cc2)cc1	3.5	0.1	0.5	16.9*	x
Cc1nn(C)c2c1NC(=O)CS2	2.3	2.0	43.0*	x	x
CC1(C(=O)NS(=O)(=O)c2ccccc2Cl)CCN1C(=O)Cc1cccc2ccccc12 (stereo unspecified)	1.6	2.5	0.3	30.0*	x
COc1ccc(CN(C)CC(=O)Nc2c(C)cccc2C)c(OC)c1	5.4	1.8	43.2*	0.1	7.5
COc1ccc(CN(C)C[C@H]2Oc3ccc(NS(=O)(=O)c4ccc(F)cc4)cc3CC(=O)N([C@H](C)CO)C[C@@H]2C)cc1	-0.9	1.6	-0.2	5.4	-10.8
O=C(c1cnccn1)N1CC(=O)N2[C@H](CO)[C@@H](c3ccc(C#CCC4CCCC4)cc3)[C@@H]2C1	2.2	-0.6	x	-4.8	9.4
COc1cccc(NC(=O)N2CC(=O)N3[C@H](CO)[C@H](c4ccc(C#CCC5CCCC5)cc4)[C@H]3C2)c1	-1.3	0.8	-0.7	22.2*	5.4
O=C1C=C(N2CCOCC2)c2ccccc2C1=O	0.4	99.7*	-0.3	3.1	-15.2
CCOC(=O)[C@]12CCCC=C1N(Cc1ccc(Cl)cc1Cl)C(=O)[C@H](CC(=O)NCc1cccc(C(F)(F)F)c1)C2	3.1	-0.5	0.9	1.5	-19.2
O=C(C[C@H]1CC[C@H]2[C@@H](COC[C@H](O)CN2C(=O)Nc2ccc(Cl)c(Cl)c2)O1)NCc1ccc(Cl)c(Cl)c1	-1.3	1.6	0.0	3.2	-17.6
Cc1ccc(S(=O)(=O)Nc2ccc3c(c2)C(=O)N([C@H](C)CO)C[C@H](C)[C@@H](CN(C)C(=O)Nc2ccc(C(F)(F)F)cc2)OCCCC[C@H](C)O3)cc1	5.0	3.9	0.0	16.0*	6.6
COc1ccc2oc(-c3ccncc3)cc(=O)c2c1	-2.0	0.2	0.4	-0.4	52.6*
O=C1/C(=C/c2ccco2)SC(=S)N1CC1CCCO1 (stereo unspecified)	2.1	61.1*	0.1	0.6	x
O=C(CCS(=O)(=O)c1ccccc1)Nc1ccc(S(=O)(=O)Nc2nccs2)cc1	2.2	3.8	42.9*	x	x
COc1ccc(N(C(=O)c2snc(C(N)=O)c2N)C(C(=O)NC2CCCCC2)c2ccc(C)o2)c(OC)c1 (stereo unspecified)	1.0	0.0	-0.3	0.2	-18.4
CC(=O)N(C)c1ccc(NC(=O)C(Sc2ccccc2)c2ccccc2)cc1 (stereo unspecified)	0.5	-1.8	x	-5.5	-30.4
COC(=O)c1ccccc1CSc1nsc(/C=C/N(C)C)c1C#N	-1.5	37.3*	x	0.7	4.0
CCCC(=O)Nc1ccc2c(c1)OC[C@H](C)N(Cc1ccccc1)C[C@@H](C)[C@@H](OC)CN(C)C2=O	5.0	-0.6	0.1	37.5*	9.0
O=C(CN1CCOCC1)NCC[C@H]1CC[C@@H](NC(=O)Cc2ccccn2)[C@H](CO)O1	0.8	-0.5	-0.2	2.0	5.4
O=C(CSc1nc2[nH]ncc2c(=O)[nH]1)Nc1ccc(Cl)cc1	-1.5	1.0	-0.1	-0.2	-2.1
